# The list is not random: actives were taken first. Their share in the collection is about 21%.
# Pf growth 96h: inhibits malaria parasite growth, 96 h | P. falciparum luciferase reporter growth, 96 h | Potency, µM (titrated, usually from 28.7 µM), for inactives: at the highest dose activity change, negative = inhibition, usual class: inhibitors | 6.9% of 320,000 active | AID 504834; also: potency is read from the fitted curve at half-maximal effect; % is scaled to controls: 0 for no effect and ±100 for the full control effect
#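 Compounds incubated with erythrocytes infected by luciferase-expressing P. falciparum (2% hematocrit, 0.05% parasitemia final) for 96 hours, 37 C in 5% CO2. Growth inhibition scored as decreased luciferase luminescence.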
# Cycloheximide cs: affects cycloheximide protein synthesis inhibition readout, counter-screen. max response, %. cell reporter, cycloheximide protein synthesis inhibition counterscreen. 12% of 300,000 active; in the data active = max response mostly above about 13%, no sharp cut-off; inactive = mostly below about 14%; also: read at 38.3 µM for the half of the compounds with a filed dose; 0% is about no effect
# Pf growth 48h: P. falciparum growth inhibition at 48 hours (one generation). P. falciparum luciferase growth in erythrocytes, 48 h. Potency, µM (top dose mostly 28.7 µM), for inactives: top-dose activity change, negative = inhibition, hits mostly inhibitors. 5.9% of 310,000 active; also: potency is read from the fitted curve at half-maximal effect; % is scaled to controls: 0 for no effect and ±100 for the full control effect
#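 A one-generation exposure of luciferase-tagged malaria parasites in RPMI 1640/Albumax erythrocyte culture, 37 C and 5% CO2. Inhibition is inferred from decreased luminescence after adding detection reagent.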
# Shiga inhibitor: Shiga toxin inhibition. AID 2315. Vero cells, Shiga toxin protein synthesis inhibition reporter. inhibition, % at 38.7 µM. 9.2% of 290,000 active; in the data active = inhibition mostly above about 28%, no sharp cut-off; inactive = mostly below about 43%; also: 0% is about no effect
# SARS PLpro yeast: blocks SARS-CoV papain-like protease in a yeast assay; S. cerevisiae expressing SARS-CoV PLpro, growth rescue; Potency, µM (top dose mostly 32.9 µM), for the others: top-dose activity, positive = growth rescue, usual class: activators; 0.19% of 330,000 active; AID 485353; calls by dose curve; also: potency is read from the fitted curve at half-maximal effect; 0% is about no effect; nearly all actives have a fitted effect of over 55% in size
# NS1 function inh: blocks influenza NS1 protein function; 0.4% of 270,000 active; Potency, µM (series often up to 46.1 µM), for inactives: at the top dose activity, positive = more growth; calls by dose curve; also: potency is read from the fitted curve at half-maximal effect; actives are rising curves; nearly all actives have a fitted effect of over 50% in size
#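 Compounds were scored for reversing the slow growth caused by influenza A NS1 in S. cerevisiae, measured by optical density at 600 nm. Assay medium contained 2% galactose at pH 6.0; NS1-free yeast of the same strain were the positive control.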
# Numbers without * were called inactive; ? = inconclusive; / = no result given. Unless noted, calls follow the shape of the dose curve; as a rule, active = well fitted inhibition curve with a large enough effect; inconclusive = small, poorly fitted or top-dose-only effect, or another doubt; inactive = no such curve, though single readings can be large or run the other way.
SMILES,Pf growth 96h,Cycloheximide cs,Pf growth 48h,Shiga inhibitor,SARS PLpro yeast,NS1 function inh
CSc1nc(-c2ccccc2)nc(N)c1C(C)=O,16.9%,14.0,/,8.4,12.4%,-6.5%
Cc1ccc(S(=O)(=O)N2c3cc(C)ccc3OCC2C(C)(C)C)cc1 (stereo not drawn),?,11.5,13.1µM*,2.5,-30.9%,-36.3%
O=C(O)CS(=O)CC(=O)Nc1cccc(C(F)(F)F)c1 (stereo not drawn),-2.9%,-3.5,0.0%,3.3,1.2%,2.6%
O=C(CCNC(=O)c1ccccc1Cl)Nc1nc2ccccc2s1,106.4%,36.9*,139.1%,143.3*,0.1%,/
Cc1cc(C)n(-c2nncn2NC(=O)c2ccc(Cl)cc2O)n1,68.2%,7.1,9.0%,-22.4,0.8%,4.3%
C=C(C)CNC(=S)Nc1cccc2cnccc12,-16.9%,-0.2,6.0%,13.3,-12.8%,-2.8%
CCOc1ccccc1NC(=O)c1ccc(NC(=O)C2CCCO2)cc1 (stereo not drawn),-5.0%,6.0,-12.9%,6.8,-0.9%,-4.6%
COC(=O)c1sc(NC(=O)c2c(C)noc2C)nc1C,?,2.0,36.7%,7.6,-2.1%,-13.0%
CC(=O)CC1(OC(C)=O)C(=O)N(C)c2ccccc21 (stereo not drawn),0.0%,-2.1,-26.5%,1.4,-4.4%,2.5%
Cc1cc2cc(C(c3nnnn3Cc3ccco3)N3CCCCC3)c(=O)[nH]c2cc1C (stereo not drawn),/,-2.6,5.8%,-10.8,-4.1%,9.7%
O=C(CCc1ccccc1)Nc1cc2c3c(c1)CC(=O)N3CCC2,2.3%,/,?,/,-2.3%,/
CC(C)C(=O)Nc1ccc(NC(=O)c2ccccc2Cl)nc1,?,38.1*,110.3%,71.3*,-1.8%,-6.1%
Cn1c(=O)c2c(ncn2CCOc2cccc(Br)c2)n(C)c1=O,-25.6%,2.1,17.7%,-16.8,3.0%,-3.2%
Cc1ccc(CN2CCN(CC(=O)N3CCC(C(N)=O)CC3)C2=O)cc1,/,/,/,/,/,21.1%
COc1ccc(Cl)cc1NC(=O)CN1CCC(n2nnc3ccccc32)CC1,4.3%,-3.1,?,-5.4,-4.3%,-17.5%
COc1cccc(C(=O)N/N=C/C(Br)=C/c2ccccc2)c1,-18.6%,51.6*,13.1µM*,114.4*,-89.0%,1.4%
COc1cc2c(cc1OC)CN(C(=O)c1ccc(OC)c(S(=O)(=O)N3CCCC3)c1)CC2,?,/,11.7µM*,/,-0.4%,/
O=C(CNC(=O)c1ccc2c(c1)OCO2)NCc1cccs1,/,/,/,/,-1.7%,/
CN(CC(=O)O)Cc1nc2ccccc2[nH]1,105.7%,28.0*,/,48.3,-3.6%,-4.6%
COc1ccc(-c2noc(C3CCCN(C(=O)Nc4ccccc4F)C3)n2)cc1 (stereo not drawn),?,38.4*,73.1%,24.4,-1.0%,-0.6%
Cc1[nH]c2ccccc2c1/C=C(\C#N)C(=O)NC1CC1,106.3%,55.1*,41.6%,129.2*,1.5%,-8.1%
CC(C)(C)[C@H]1COC(=O)CCC/C=C/C[C@H](CC(=O)N(CCO)Cc2ccccc2)C(=O)N1,/,/,/,/,2.2%,/
COc1ccccc1NC(=O)c1nnn(Cc2ccccc2)c1NC(=O)C(F)(F)F,39.0%,-3.7,81.2%,28.6,0.6%,2.8%
N#Cc1c(N)nc(SCc2ccccn2)c(C#N)c1-c1cccs1,/,0.8,?,-11.8,3.1%,12.7%
O=C(NCCc1ccccc1)Nc1ccc2c(c1)OCO2,16.4%,61.2*,0.0%,155.7*,-0.8%,-3.9%
SMILES,Pf growth 96h,Cycloheximide cs,Pf growth 48h,Shiga inhibitor,SARS PLpro yeast,NS1 function inh
COc1ccc(N2CC(NS(=O)(=O)c3cccs3)CC2=O)cc1OC (stereo not drawn),8.9%,/,?,/,3.4%,/
CCOc1ccc(N=CC2=C(O)CC(C)(C)CC2=O)cc1,-21.7%,-2.8,4.1%,189.2*,1.4%,-12.6%
O=C(Cc1cccs1)N1CCCC(c2nc3c(nnn3Cc3ccccc3Cl)c(=O)[nH]2)C1 (stereo not drawn),32.2%,5.8,5.22µM*,23.2,1.8%,-3.3%
N#C/C(=C\c1c[nH]c2ccccc12)C(=O)NC1CCCC1,?,22.4*,11.9%,41.9*,-3.8%,4.9%
C=C1CCN(C(C(=O)O)C(C)C)S(=O)(=O)c2ccccc21 (stereo not drawn),/,-7.2,/,-1.1,/,/
O=Cc1c(N2CCN(CCO)CC2)nc2ccccn2c1=O,10.4µM*,-2.0,0.0%,-2.6,4.0%,-1.6%
C/C(=N\NC(=O)C(O)(c1ccccc1)c1ccccc1)c1ccc(C)o1,-21.0%,-3.6,-20.1%,-7.1,16.7%,0.7%
CCOC(=O)[C@H]1[C@H]2COc3ccc(Br)cc3[C@@H]2N2C(=O)c3cc(OC)c(OC)cc3NC(=O)[C@@]12C,?,/,9.28µM*,/,-7.5%,/
O=C(Nc1nc2c(s1)CCCC2)c1cc(-c2ccccc2)nc2ccccc12,18.3%,13.7*,?,19.4,-21.3%,9.0%
CC1(C)CC(=O)C(C=Nc2ccc(O)cc2)=C(O)C1,0.8%,18.0*,38.9%,35.6*,1.2%,-2.7%
Cc1ccc(Cl)cc1NC(=O)C1CCCN(S(C)(=O)=O)C1 (stereo not drawn),10.4µM*,1.4,12.8%,0.7,-0.1%,20.9%
CC(C)Nc1ccc(C(CC(N)=O)NC(=O)c2ccc(Br)cc2)cc1[N+](=O)[O-] (stereo not drawn),7.8%,-4.3,1.7%,-10.7,2.6%,1.7%
Nc1ncnc(Sc2ccccc2)c1[N+](=O)[O-],9.28µM*,-1.5,14.7µM*,-9.6,27.2%,-30.1%
CC(=O)c1c(C)nc(-c2ccc(Cl)cc2)nc1N=CN(C)C,?,45.7*,143.4%,70.3*,-18.8%,-11.8%
CCn1cc(SCC(=O)N2CCOCC2)c2ccccc21,34.1%,30.1*,62.4%,68.0*,3.6%,-11.5%
Cn1c(=O)c2c(ncn2CCSS(=O)(=O)O)n(C)c1=O,/,/,/,/,/,0.3%
O=S(=O)(Cc1ccccc1)c1cnc2ccccc2n1,/,5.6,10.4µM*,21.1,-6.1%,-15.4%
CCN1C=CC2=C(C#N)C(N)C(C#N)(C#N)C(c3ccccc3C(F)(F)F)C2C1 (stereo not drawn),?,-1.8,2.94µM*,-13.7,-8.6%,8.2%
COc1ccc(C(=O)COC(=O)CNC(=O)c2ccccc2)cc1F,?,/,?,/,-5.8%,/
Cn1cnnc1SCc1ccc(C(=O)N/N=C/c2cccs2)cc1,-4.1%,9.7,17.1%,34.3,2.3%,0.9%

# Source: PubChem BioAssay (National Center for Advancing Translational Sciences (NCATS))
